Test results published in PubChem BioAssay AID686970 (National Center for Advancing Translational Sciences (NCATS), 2013).
Screen size: about 360,000 compounds; about 6,000 (1.7%) were called active. About 8% were inconclusive and are not listed. The list comes from a sample in which actives are over-represented; it also holds similar structures and randomly drawn compounds. Values without a mark were called inactive. The call rests on the fitted dose curve; in most records, active means well fitted cell-killing curve with a large enough effect; inconclusive means small, poorly fitted or top-dose-only effect, or effect the other way; inactive means flat fitted curve, though single readings scatter.

experiment: qHTS for induction of synthetic lethality in tumor cells producing 2HG: qHTS for the HT-1080-NT fibrosarcoma cell line; conditions: HT-1080-NT fibrosarcoma viability, CellTiter-Glo ATP luminescence, 48 h; series mostly up to 46.1 µM; activity, negative = less viability: at the top concentration; further: nearly all actives have a fitted effect of over 55% in size
From the text: Unbiased genomic sequencing for 22 glioma genomes found recurrent mutation of IDH1 on chromosome 2q33, a gene encoding the cytosolic isoform of IDH1 associated with the tricarboxylic acid cycle (TCA) that catalyzes the oxidative decarboxylation of isocitrate, yielding alpha-ketoglutarate and CO2 via NADP+ to NADPH conversion. Subsequent studies confirmed the recurrent IDH mutations in up to 70% of secondary gliomas and in 10% of AML cases. In addition, the somatic mutation of cancer-associated IDH1 is a point mutation resulting in various amino-acid substituents at Arginine132 (IDH1 R132), a key residue found in the enzyme's active site that when mutated, results in the loss-of-function in metabolizing isocitrate but confers a gain-of-function to produce the oncometabolite 2-hydroxyglutarate (2HG). This in effect defines IDH1 as an oncogene and provides an extraordinary opportunity to discover chemical probes against mutant IDH1 that may translate into much needed new therapies for glioma and AML patients.
This assay aims to perform a synthetic lethal screen for chemical probes specific for 2HG-producing tumor cells using matched paired cell lines (1) HT-1080-NT fibrosarcoma cell line that overproduces 2HG and (2) HT-1080-IDH1KD cell line which has IDH1 expression knocked-down. Desirable compounds are toxic to the NT fibrosarcoma cells but not to the IDH1KD cell line. The data in this AID corresponds to the results of the qHTS against the HT-1080-NT fibrosarcoma cell line.
[1] Dang L, Jin S, Su SM. IDH mutations in glioma and acute myeloid leukemia. Trends of Mol Med. 2010; 16(9): 387-97.
[2] Dang L et al. Cancer-associated IDH1 mutations produce 2-hydroxyglutarate. Nature. 2010; 465(7300):966.
NIH Molecular Libraries Probe Production Centers Network [MLPCN]
NIH Chemical Genomics Center [NCGC]
Assay Submitter (PI): Lenny Dang Ph.D., Agios Pharmaceuticals
Suspensions of trypsinized HT-1080-NT cells were dispensed into white, tissue culture-treated, solid 1536-well plates at 5uL/well (750 cells/well final concentration) in RPMI medium supplemented with 5% FBS. Plates were incubated at 37 degrees C for 2 hours, after which 23 nL of compounds or DMSO were delivered to each well using a pin tool. Plates were then incubated at 37 degrees C for an additional 48 hours. CellTiter-Glo viability reagent (Promega) was dispensed into wells (2.5uL/well) and incubated at room temperature for 10 minutes. The plates were measured on a PerkinElmer ViewLux plate reader for luminescent signal (clear filter, 1 sec exp). DMSO-treated control wells and media-only (no cells) control wells were used to normalize %Activity of identified toxic compounds; DMSO-treated wells corresponded to 0%Activity (100% viability), while media-only controls were used to normalize 100%Activity (0% viability).
Concentration-response curves were fitted to the signals arising from the resulting luminescence. The concentration-effect curves were then classified based on curve quality (r2), response magnitude and degree of measured activity, and compounds were subsequently categorized based on their curve class.
Potency means the concentration at half of the fitted maximal effect.

SMILES	Potency	activity, negative = less viability [%]
CSCCC(c1nnnn1C(C)(C)C)N1CCC(n2c(=O)[nH]c3ccccc32)CC1 (stereo not given)	–	-18.1
CC(C)CN1Cc2cc(N3CCCCC3)ccc2-n2nncc2C1	–	-1.63
CCOC(=O)c1cccc(C2=C(CNC(=O)c3ccncc3)[C@H]3CC[C@@H](C2)N3Cc2ccccc2)c1	–	-2.39
CC(=CCOc1ccc2ccc(=O)oc2c1)C1=CC(=O)C(C)(C)O1	–	-21.3
Cc1ccc(OC(=O)N(C)C[C@@H]2OCc3cnnn3CCCC(=O)N([C@H](C)CO)C[C@@H]2C)cc1	–	-0.987
C[C@]12CC[C@H](O)C[C@H]1CC[C@@H]1C2CC[C@]2(C)[C@@H](C3=CC(=O)OC3)[C@@H](O)C[C@]12O (stereo not given in full)	5.8 µM (active)	–
c1ccc(N2Cc3ccccc3-n3nncc3C2)nc1	–	-3.61
Cc1cc(-c2ccc(N)c(C)c2)ccc1N	–	-1.84
CC1=CC(=Cc2sc3ccccc3[n+]2C)C=C(C)O1	8.2 µM (active)	–
CCOC(=O)[C@]12Cc3cc(OC)ccc3[C@H]1N(C(C)C)C(=O)c1ccccc12	11.6 µM (active)	–
O=c1[nH]c(O)c(C=Nc2cc(F)cc(F)c2)c(=O)[nH]1	–	8.67
O=c1c2ccccc2[nH]c(=S)n1-c1cccc(Cl)c1	–	-1.3
CCN(N=Nc1nonc1OC)c1nonc1OC	–	-0.973
O=c1c2ccccc2nc(/C=C/c2ccc(F)cc2)n1-c1ccccc1O	23.1 µM (active)	–
COC(=O)C1=C(c2ccc(F)cc2F)C[C@@H]2CC[C@H]1N2C(=O)NC1CC1	–	7.87
COC1=CC=C2[C@H]3Cc4ccc(OC)c5c4[C@@]2(CCN3C)C1O5 (stereo not given in full)	–	10.5
CSC1=NP(=S)(SC)N(C)c2nc3n(c21)CCC3 (stereo not given)	–	7.49
O=c1c2ccccc2nc(CBr)n1-c1ccc(Cl)cc1	–	-11
C[C@H]1CN([C@@H](C)CO)C(=O)CCCn2nncc2CO[C@H]1CN(C)C(=O)Oc1cccc2ccccc12	–	4.3
CCOc1ccc(-c2cc(C)[n+](CCN(CC)CC)c(-c3ccc(OCC)cc3)c2)cc1	8.2 µM (active)	–

SMILES	Potency	activity, negative = less viability [%]
CCOC(=O)C1=C(C)OC(N)=C(C(=O)OC)C12C(=O)Nc1ccc(Br)cc12 (stereo not given)	–	-1.5
CCN1C(=O)NC(=O)C2(CCCC2)C1=O	–	2.59
CC(=O)NCC1=C(c2ccc3ccccc3c2)C[C@@H]2CC[C@H]1N2Cc1ccco1	–	-6.62
CC[C@H]1CC2CN3CCc4c([nH]c5ccccc45)C(C(=O)OC)(C2)C13 (stereo not given in full)	–	4.35
COC(=O)C1=C(c2ccc(Cl)c(C(F)(F)F)c2)C[C@@H]2CC[C@H]1N2C(=O)NC1CC1	–	-7.4
CCc1cccc2c(C#N)cn(CC(=O)N3CCOCC3)c12	–	-2.69
COc1ccc(-c2nn(CCC#N)cc2C(=O)Nc2ccc(C(C)=O)cc2)cc1	–	-9.46
O=c1[nH]c2ccccc2n1C1CCN(C(c2ccccc2)c2nnnn2Cc2ccccc2)CC1 (stereo not given)	13 µM (active)	–
O=[N+]([O-])c1ccc(C2C3C(c4ccccc4)=NC4(CCCCC4)N32)cc1 (stereo not given)	–	1.87
CCn1cc(CN2CCCC(C(=O)c3cccc(C(F)(F)F)c3)C2)cn1 (stereo not given)	–	-1.31
CCOc1cccc(=NC2CCCCC2)c2c(C)[nH]c(C)c12	20.6 µM (active)	–
C[C@@H]1C[C@@H]2O[C@H]2/C=C\C=C\C(=O)Cc2c(Cl)c(O)cc(O)c2C(=O)O1	8.2 µM (active)	–
C[C@]12CCC3C(CC[C@H]4C[C@@H](O)CC[C@]34C)C1C[C@@H](O)[C@H]2O (stereo not given in full)	–	-0.126
O=c1[nH]c(CN2CC=C(c3ccccc3)CC2)nc2scc(-c3cccs3)c12	–	-0.0739
COC(=O)C[C@H]1CC[C@H]2NC[C@@H](O)COC[C@@H]2O1	–	17.8
c1cc2c(c(NC3=NCCCS3)c1)CCCC2	–	-17.9
COc1ccc(C2C=C(C)Oc3c2c(=O)oc2ccccc32)cc1OC (stereo not given)	–	-15.3
S=C(NCCc1ccccc1)N1Cc2cc(N3CCOCC3)ccc2-n2nncc2C1	–	2.89
CC=C(C)C(=O)OC1CCN2CC=C(COC(=O)C(O)(C(C)OC)C(C)(C)O)C12 (stereo not given)	–	1.64
c1ccc(C(CN2CCCCC2)c2ccccc2)cc1	–	2.28
